Compounds without any hit were thinned out: in the full panel of roughly 83,000, 20% have a hit.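 Treatment: one concentration, 48 hours, 96-well format. Scoring: percent growth, with anything below 10 considered active.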 Unmarked numbers belong to inactive results. Activity calls are given as the source filed them.

Common to all, as to assay: NCI-60 one-dose screen, 48 h (100 = growth as untreated, 0 = no growth, -100 = all killed)
In one experiment the test system is DU-145 prostate. Particulars: 10 µM unless noted.
Another experiment relates to K-562 leukemia. The settings on record: 10 µM unless noted.
The next experiment has as its system MALME-3M melanoma. The settings on record: 10 µM unless noted.
In another experiment the test system is MDA-MB-231 breast. Particulars: 10 µM unless noted.
The next experiment concerns RXF 393 renal. The settings on record: 10 µM unless noted.
The test system of the next experiment is SF-268 CNS. The settings on record: 10 µM unless noted.
For another experiment, the system named is SF-295 CNS. The settings on record: 10 µM unless noted.
The next experiment has as its system SF-539 CNS. Particulars: 10 µM unless noted.
A further experiment deals with UACC-257 melanoma. Particulars: 10 µM.
The subject of another experiment is M14 melanoma. Particulars: 10 µM unless noted.

With `CC[C@H](C)[C@H]1NC(=O)[C@@H](N[C@](C)(O)[C@@H](N)CC(C)C)[C@@H](C)OC(=O)[C@H](Cc2ccc(OC)cc2)N(C)C(=O)[C@@H]2CCCN2C(=O)[C@H](CC(C)C)NC(=O)[C@@H](C)C(=O)[C@H](C(C)C)OC(=O)C[C@@H]1O`, the growth in the experiment on DU-145 prostate is -17.5% (active); in the experiment on K-562 leukemia it was 2.2% (active); with MALME-3M melanoma, -21.4% (active); in the experiment on MDA-MB-231 breast, -15.8% (active); with RXF 393 renal, -33.1% (active); with SF-268 CNS, -1.13% (active). Besides, the growth in the experiment with SF-295 CNS was -52.1% (active); with SF-539 CNS, -27.6% (active); with UACC-257 melanoma, -24.7% (active); in the experiment with M14 melanoma, -75.3% (active).

With `CCN(CC)P(=O)(N(CC)CC)N(CCCSC/C=C(\C)CC/C=C(\C)CCC=C(C)C)CCCN1CCN(C)CC1`, the growth with DU-145 prostate was 106%; with K-562 leukemia, 71.8%; in the experiment with MALME-3M melanoma it was 98.7%; in the experiment with MDA-MB-231 breast it was 111%; in the experiment on RXF 393 renal, 91.3%; with SF-268 CNS, 102%. The growth is 96.4% with SF-295 CNS, 106% in the experiment with SF-539 CNS, 110% in the experiment with UACC-257 melanoma and 107% in the experiment with M14 melanoma.

For the molecule `CN(C)c1ccc(C2CC(c3ccccc3)=NN2/C=C2\SC(=O)NC2=O)cc1` (stereo not given), the growth was 57.7% with DU-145 prostate; 100% in the experiment on K-562 leukemia; 89% in the experiment on MALME-3M melanoma; 93.3% with MDA-MB-231 breast; 96.5% in the experiment on RXF 393 renal; 90.9% in the experiment with SF-268 CNS. The growth is 98% in the experiment on SF-295 CNS, 76% in the experiment on SF-539 CNS, 115% in the experiment on UACC-257 melanoma and 93.7% in the experiment on M14 melanoma.

Regarding `COc1ccc(/C=C/C(=O)c2ccc(NC(=O)CN3CCN(c4cc5c(cc4F)c(=O)c(C(=O)O)cn5C4CC4)CC3)cc2)cc1`, the growth in the experiment on DU-145 prostate was 126%; in the experiment with K-562 leukemia, 104%; with MALME-3M melanoma, 94.5%; with MDA-MB-231 breast, 96.2%; in the experiment with RXF 393 renal, 98.4%; in the experiment with SF-268 CNS, 113%. The growth is 95.3% in the experiment on SF-295 CNS, 108% in the experiment on SF-539 CNS, 96.5% in the experiment on UACC-257 melanoma and 96.9% in the experiment with M14 melanoma.

As to `CC(C)C[C@H](NC(=O)[C@@H](Cc1ccccc1)n1ccc(Nc2ccccc2)cc1=O)B(O)O`, the growth was 35.3% in the experiment with DU-145 prostate; 3.2% (active) with K-562 leukemia; -39.1% (active) in the experiment with MALME-3M melanoma; -24.8% (active) in the experiment on MDA-MB-231 breast; -80.2% (active) with RXF 393 renal; -31.6% (active) in the experiment on SF-268 CNS. For the same molecule, the growth in the experiment on SF-295 CNS is -20.6% (active); in the experiment on SF-539 CNS it was -17.7% (active); in the experiment on UACC-257 melanoma, -36.6% (active); in the experiment with M14 melanoma it was 9.32% (active).

With `CCn1cc(C(=O)O)c(=O)c2cc(F)c(N3CCN(S(=O)(=O)c4cccc5ccccc45)CC3)cc21`, the growth was 18.9% in the experiment with DU-145 prostate; 15.4% in the experiment on K-562 leukemia; -16% (active) in the experiment with MALME-3M melanoma; 23.9% with MDA-MB-231 breast; 29% in the experiment with RXF 393 renal; 16.4% in the experiment on SF-268 CNS. The growth with SF-295 CNS was 7.68% (active); with SF-539 CNS, 17.4%; in the experiment with UACC-257 melanoma, 14%; with M14 melanoma, 17.9%.

With `COc1cc2nc(Cl)nc(NCCO)c2cc1OC`, the growth in the experiment on DU-145 prostate is 112%; in the experiment on K-562 leukemia, 105%; with MALME-3M melanoma it was 94.4%; in the experiment on MDA-MB-231 breast it was 109%; in the experiment on RXF 393 renal it was 107%; in the experiment with SF-268 CNS, 110%. The growth is 103% with SF-295 CNS, 96.1% with SF-539 CNS, 98.6% in the experiment on UACC-257 melanoma and 110% in the experiment on M14 melanoma.

As for `COc1ccc(-c2nc(-c3nc4ccc(F)cc4[nH]3)cc3c2[nH]c2ccccc23)cc1`, the growth in the experiment with DU-145 prostate is 25.6%; in the experiment with K-562 leukemia it was 20.3%; in the experiment with MALME-3M melanoma, 39.1%; with MDA-MB-231 breast it was 43.6%; in the experiment with RXF 393 renal, 56.5%; with SF-268 CNS, 41.3%. Besides, the growth with SF-295 CNS was 55.5%; in the experiment with SF-539 CNS it was 69.1%; in the experiment with UACC-257 melanoma it was 9.58% (active); with M14 melanoma, 36%.

In the case of `COc1cc(CNC(=O)CCSc2nc3ccccc3c(=O)n2Cc2cc(OC)c(OC)c(OC)c2)cc(OC)c1OC`, the growth is 58.1% in the experiment with DU-145 prostate; 8.67% (active) with K-562 leukemia; 40.9% in the experiment on MALME-3M melanoma; 46% with MDA-MB-231 breast; 43.6% in the experiment with RXF 393 renal; 50.4% in the experiment on SF-268 CNS. In addition, the growth in the experiment on SF-295 CNS was 36.6%; in the experiment on SF-539 CNS it was 25.4%; in the experiment on UACC-257 melanoma, 59.1%; in the experiment on M14 melanoma it was 6.56% (active).

The record behind these values is PubChem BioAssay (NCI).
